Screens (PubChem)
A selection: hits, their analogues and other compounds. The true share with any hit is near 4.1%.
MIN6 prolif: inducers of MIN6 beta-cell proliferation, primary screen, ATP luminescence, uHTS; MIN6 cells proliferation, ATPlite luminescence, 48 h; cells starved in 0.2% serum; 100% = growth in 10% serum; proliferation, % at 10 µM; 330,000 tested, 0.29% active; AID 2380, 2010;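 active = compounds whose signal lies at least 3.5 SD above the mean of all wells on their plate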;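 note: 0% = DMSO-treated cells in low-serum medium and 100% = 10% serum control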
p-CIP stab down: p/CIP-EGFP fusion destabilizers, primary screen, fluorescence, F442A cells; Q05BA5; 16 h; decrease of EGFP signal, % at 10 µM; 290,000 tested, 0.01% active; AID 1984, 2009;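 active = EGFP signal decrease of at least 30% at 10 µM or well 3 SD below plate mean, unless failing retest; inactive = the rest, including hits failing retest or dose response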
MPTP block: mitochondrial permeability transition pore inhibitors, primary screen, biochemical, isolated mouse mitochondria, absorbance; Ca2+ swelling absorbance, 30 min; inhibition, % at 10 µM; 360,000 tested, 1.4% active; AID 602449, 2012;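 active = inhibition of 50% or more, scaled per plate between neutral and stimulator controls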;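 note: 0% = DMSO wells given calcium and 100% = 1 mM EGTA wells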
FAS TE block: FAS thioesterase domain inhibitors, primary screen, biochemical, fluorescence intensity, uHTS. Fatty acid synthase (Homo sapiens), P49327. recombinant FAS-TE, OMFH fluorogenic substrate, fluorescence endpoint. inhibition, % at 15 µM. 360,000 tested, 0.67% active;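 active = compounds whose normalised, plate-corrected inhibition of enzyme fluorescence in the single-dose primary screen is 50% or more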;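 note: 0% = DMSO with enzyme and 100% = substrate without enzyme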
GRIN3A LBD mod: binders of NR3A ligand-binding domain, primary screen, biophysical, differential scanning fluorimetry, uHTS; Glutamate receptor ionotropic, NMDA 3A (GRIN3A) ligand-binding domain; NR3A LBD differential scanning fluorimetry, Tm shift; 0% = protein alone, 100% = glycine-bound protein; Tm shift relative to glycine control, % at 25 µM; 340,000 tested, 2.5% active; AID 1259313, 2017;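 active = melting temperature shift of at least 10% of the positive control shift, at one fixed dose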
Rh123 counter: fluorescence retest of MPTP screen hits in isolated mitochondria, single concentration; shares compounds with MPTP block; membrane potential, Rhodamine 123 fluorescence; inhibition, % at 10 µM; 5,000 tested, 78% active; AID 624504, 2012; in the data active = inhibition above about 22%;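 note: 0% = DMSO vehicle and 100% = positive control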
MPTP abs DR: mitochondrial permeability transition pore inhibitors, dose response, biochemical, absorbance, uHTS hits | shares compounds with MPTP block | isolated mitochondria swelling | IC50, µM | 780 tested, 58% active; in the data active = IC50 below about 20 µM
MPTP counter DR: fluorescent counter-screen in isolated mitochondria, dose response, counter-screen for MPTP inhibitor project, biochemical, fluorescence, uHTS hits; shares compounds with MPTP block; isolated mitochondria counterscreen, fluorescence read-out; IC50, µM; 780 tested, 49% active; AID 651564, 2012; in the data active = IC50 below about 80 µM
The depositor's hits bear a star; i = inactive; . = no result shown.

SMILES	MIN6 prolif	p-CIP stab down	MPTP block	FAS TE block	GRIN3A LBD mod	Rh123 counter	others
CC1=CCC[C@@H]2[C@]3(CC/C(=C/CO)CO)CO[C@@]2(C1)[C@@H](O)C[C@H]3C	.	.	-1	0	.	.
CCCc1nc(SCC(=O)N2CCC(Cc3ccccc3)CC2)c2c(=O)n(C)c(=O)n(C)c2n1	-7	2	52*	41	1	-7
COc1cc(/C=N/NC(=O)c2ccc(O)cc2)ccc1OCC(=O)Nc1cccc([N+](=O)[O-])c1	-1	-16	0	1	1	.
O=C(Nn1c(C2CCCCC2)nc2ccccc2c1=O)c1cc(Cl)ccc1[N+](=O)[O-]	-3	-7	8	12	-4	.
CN1CCN(c2ccc(Cl)cc2NC(=O)/C=C/c2cccc(F)c2)CC1	-6	-3	74*	4	2	-23	MPTP abs DR=6.8*;MPTP counter DR=>80
Cc1ccc(NC(=O)c2cc3ccccc3o2)cc1S(=O)(=O)N(C)C	.	-4	0	11	-2	.
COc1ccc(-c2nc3c4c(ncn3n2)-c2ccccc2CC42CCCC2)cc1	-1	-4	78*	27	-2	1	MPTP abs DR=>100;MPTP counter DR=>80
CCn1c(CN(C)c2ccccc2)nc2ccccc21	4	-25	0	-4	-1	.
CC(=O)c1ccc(NC(=O)Nc2ccc(Br)cc2C)cc1	-2	-5	90*	-3	2	97*
CCCCc1ccc(NC(=S)NCCO)cc1	0	-5	2	-8	-2	.
O=C(CCC(=O)c1ccc(F)cc1)Nc1cccc(C(F)(F)F)c1	-3	8	10	8	-13	.
COCCNC(=O)C1(C)Cc2c(-c3cccc(C(F)(F)F)c3)ccnc2O1 (stereo not given)	.	.	0	-1	.	.
CCOC(=O)N1CCC(N(CCOC)C(=O)Nc2ccc(Cl)cc2)CC1	-3	-14	64*	-4	-2	77*
CN(C(=S)Nc1ccc(SC(F)F)cc1)c1ccc(O)cc1	0	-4	97*	-1	-1	82*
C/C(=N\NC(=S)NCC(C)(C)C)c1cc(F)cc(F)c1O	-3	-2	85*	11	6	73*
Cc1nc(C(F)(F)F)ccc1C(=O)N1CCC1(C)C(=O)NS(=O)(=O)c1ccc(C(C)(C)C)cc1 (stereo not given)	.	.	0	-12	.	.
O=C(NCc1csc(-c2cccs2)n1)Nc1ccc(C(F)(F)F)cc1	-2	9	66*	-2	1	77*
CC1=NN(c2nc(-c3ccc(C)cc3)cs2)C(=O)C1N=Nc1ccc2ccccc2c1 (stereo not given)	2	-6	0	32	-1	.
COc1ccc(-c2oc3c(c2C(=O)OCCO)C(OCCCO)CCC3)cc1 (stereo not given)	.	.	-1	-8	.	.
CC(C)(C)OC(=O)N1CCC(C(=O)O)CC1	-1	-3	-2	-8	3	.
Cc1ccc2nc(-c3ccc(SCC(=O)O)nc3)[nH]c2c1	-4	-5	-3	-12	1	.
N#Cc1ccc(-c2cccc3nccn23)cc1	.	.	1	-5	.	.
O=C(COc1ccc(Br)cc1Br)NNC(=O)c1cccs1	-3	5	0	1	0	.
O=c1[nH]c(CN2CCCCC2)nc2c1C1(CCCCC1)Cc1ccccc1-2	-4	22	77*	-1	0	-2	MPTP abs DR=>100;MPTP counter DR=>80
NS(=O)(=O)c1ccc(NC(=S)Nc2ccc(F)c(F)c2)cc1	0	-5	67*	-8	-1	68*
SMILES	MIN6 prolif	p-CIP stab down	MPTP block	FAS TE block	GRIN3A LBD mod	Rh123 counter	others
COc1ccccc1Oc1ccc2c(c1)C(=O)N(c1cccc(O)c1)C2=O	-2	-2	6	2	-29	.
O=C(NCCSCc1ccco1)Nc1cc(Cl)cc(Cl)c1	-3	-3	86*	38	3	90*
CSc1cccc(NC(=S)NN(C)C)c1	2	-7	2	-6	1	.
CCOc1ccc(NC(=O)CN(C)C(=O)C2CCCO2)cc1OCC (stereo not given)	-3	.	-2	-6	2	.
CC(=O)/C(N=Nc1cccc(C(F)(F)F)c1)=C(\C)O	-2	-3	0	7	-3	.
FC(F)(F)c1cnc(N2CCCN(C(=S)Nc3ccccc3)CC2)c(Cl)c1	-4	1	70*	27	1	51*
COc1cccc(C(=O)Nc2cccc3c2ccc2cccn23)c1	5	-7	3	-5	-1	.
Cc1cc(C(=O)N2CCC(CO)(Cc3cccc(C(F)(F)F)c3)CC2)n[nH]1	6	-1	0	-1	-1	.
CC(Nc1ncnc2sccc12)c1ccccc1 (stereo not given)	-4	-32	84*	-4	0	80*
O=C(N/N=C/c1cc(Br)ccc1O)Nc1ccccc1	0	-7	99*	4	28*	65*
CCOc1cc(N(CC)CC)ccc1/C=C(/C#N)c1nc2ccccc2[nH]1	-5	-610	82*	-75	-5	54*
COC1CCC2(C)C(=CCC3C4CC(O)CC4(C)CCC32)C1 (stereo not given)	.	.	81*	7	-1	73*
O=C(Nc1ccccc1)Nc1ccc2snnc2c1	-1	-8	101*	6	32*	92*
Cc1[nH]c2ccccc2c1C(=O)CSc1ccccc1	-3	10	7	4	-10	.
N#Cc1ccccc1NC(=O)C1SC(=Nc2ccccc2)C(C(=O)Nc2ccc(Cl)cc2)=C1N (stereo not given)	-6	-1	62*	30	22*	65*
O=C(Nc1nc(=S)ss1)c1ccc(Cl)cc1Cl	.	-4	88*	0	-2	64*
CCCCCCCCNc1ncnc2[nH]ncc12	.	.	71*	-5	1	71*
c1ccc(CN2CCC(Nc3nc(-c4ccccc4)nc4ccccc34)CC2)cc1	-4	-8	106*	27	6	-5
COc1ccc(OCC(O)CN2CCC(CN3C(=O)c4cccc5cccc(c45)C3=O)CC2)cc1 (stereo not given)	-4	.	19	-7	-2	.
